Consider 80 compounds from PubChem BioAssay AID652105 (National Center for Advancing Translational Sciences (NCATS), 2013).

Among all 330,000 compounds or so, about 4,100 (1.2%) were called active. Another 2% or so got no clear call; they are omitted. Rule for the calls: active = max response of -50% or lower; inconclusive = between -30% and -50%; inactive = -30% or higher. Shown is part of a subset that was picked to be rich in actives.
% is set by controls: 0 for no effect and ±100 for the full control effect.

The target of this test is Phosphatidylinositol 5-phosphate 4-kinase type-2 alpha (Homo sapiens) (UniProt P48426). Description: qHTS for Inhibitors of phosphatidylinositol 5-phosphate 4-kinase (PI5P4K). Note: value at the top dose of about 77 µM. The settings on record: PI5P4Kalpha enzyme, ADP-Glo luminescence, 60 min; stronger effect = lower value. An outline of the steps: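 Quantitative HTS of the MLSMR library against PI5P4Kalpha with substrate. ATP added last at 5 microM final; room temperature, 60 minutes. Remaining ATP depleted, ADP converted and read as luminescence.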
Sequence of Phosphatidylinositol 5-phosphate 4-kinase type-2 alpha (Homo sapiens) (P48426 whole entry, looked up): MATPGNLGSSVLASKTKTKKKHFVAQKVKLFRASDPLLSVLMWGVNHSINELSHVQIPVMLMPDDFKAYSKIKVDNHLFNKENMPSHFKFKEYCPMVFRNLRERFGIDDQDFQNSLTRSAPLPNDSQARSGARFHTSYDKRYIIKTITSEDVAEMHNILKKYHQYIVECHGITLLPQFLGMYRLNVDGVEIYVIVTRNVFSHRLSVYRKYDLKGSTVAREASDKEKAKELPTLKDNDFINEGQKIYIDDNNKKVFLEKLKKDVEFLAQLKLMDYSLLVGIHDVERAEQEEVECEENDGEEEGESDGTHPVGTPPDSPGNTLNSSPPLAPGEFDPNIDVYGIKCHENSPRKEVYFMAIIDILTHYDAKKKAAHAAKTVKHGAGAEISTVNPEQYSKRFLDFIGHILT
For orientation: qHTS replaces the single test concentration by a dilution series.
`CCN(CC)c1ccc(C(=O)N/N=C/c2ccc(N3CCOCC3)cc2)cc1`: the max response was -1.97% (inactive).

As for `Cc1ccc2nc(-c3ccco3)c(Cc3cccc(Cl)c3)n2c1`, the max response was -20% (inactive).

`Cc1sc2nc(CSCC(=O)NC3CCCCC3)[nH]c(=O)c2c1C`: the max response was -13.2% (inactive).

In the case of `CCCC(=O)N1CCC1(C)C(=O)NCc1ccc(C(C)C)cc1` (stereo not given), the max response was -1.03% (inactive).

As to `CC(C)NC(=O)C1(C)CCCCN1Cc1cccc(C(F)(F)F)c1` (stereo not given), the max response is 22.3% (inactive).

Regarding `COc1cc(=O)[nH]c(=O)n1C(=O)Cc1ccccc1`, the max response is -54.9% (active).

Regarding `COC(=O)c1c(C)[nH]c(C)c1-c1ccc([N+](=O)[O-])cc1`, the max response was 8.82% (inactive).

Consider `COc1ccc(C(=O)N2CCC(C(=O)Nc3ccc(C)cc3)CC2)cc1`, for which the max response was -67.6% (active).

In the case of `CCOC(=O)CSc1nccc(N(C)C)c1C#N`, the max response was -3.71% (inactive).

For `COc1cccc(/C=N\NC(=O)C2=NNC(=O)C2C)c1O` (stereo not given), the max response is -72.8% (active).

`COCCN1C=C2C(=O)C(C)(OC(=O)C3CCCC3)C(=O)C=C2C=C1c1ccsc1` (stereo not given): the max response is -2.59% (inactive).

As for `CC(C)NC(=O)NC(=O)COC(=O)c1ccc(NC(=O)CC#N)cc1`, the max response is -8.69% (inactive).

Turning to `N#CCC(=O)Nc1ccc(C(=O)OCC(=O)Nc2sc3c(c2C#N)CCCC3)cc1`, the max response is -64.2% (active).

Take `CCCCC[C@@H]1C=C(C(=O)OCC)[C@H](c2ccccc2)N1S(=O)(=O)c1ccc(C)cc1`: the max response is 8.7% (inactive).

Take `CCOC(=O)C1=CC[C@@H](c2ccccc2)N(S(=O)(=O)c2ccc(C)cc2)[C@H]1c1cccc(OC)c1`: the max response was 4.01% (inactive).

For `C=CCC1=C/C(=C\c2c(N)n3nc(CC(=O)N4CCOCC4)sc3nc2=O)C=C(OC)C1=O`, the max response is -61.1% (active).

Consider `Cn1c(SCC(=O)NC2CCCCC2)nnc1-c1cc2ccccc2o1`, for which the max response is 1.01% (inactive).

Consider `O=C(Nc1ccccc1)c1ccccc1Br`, for which the max response was 2.77% (inactive).

For the compound `NC1=CC(=O)C(=O)c2cccnc21`, the max response is -50.3% (active).

`Cc1ccc(NC(=O)CC2S/C(=N/N=C3\CCCc4ccccc43)NC2=O)cc1` (stereo not given): the max response was 27.6% (inactive).

On to `O=C(O)c1ccccc1N=N/C(=N/Nc1cc(S(=O)(=O)O)ccc1O)c1ccccc1`, for which the max response is -101% (active).

On to `Cn1c(Nc2ccc(F)cc2)nc2cc(-c3ccsc3)sc2c1=O`, for which the max response is -0.288% (inactive).

Consider `COc1ccccc1CNC(=O)c1cc(-c2cc(Cl)ccc2C)n[nH]1`, for which the max response is -0.482% (inactive).

As for `CCCCCNC(=O)C1C(=O)Nc2ccccc2C(=O)N1C(C)(C)C` (stereo not given), the max response was -7.39% (inactive).

Regarding `CC1(Cc2ccccc2C#N)C(=O)Nc2ccc(-c3ccc4[nH]ccc4c3)cc21` (stereo not given), the max response is -19.1% (inactive).

In the case of `O=C(NCc1cccnc1)c1cc(C2CCCN(C(=O)CCCc3ccccc3)C2)on1` (stereo not given), the max response was 1.02% (inactive).

For the compound `O=C(Cn1cnc2c(OCc3ccccc3)ncnc21)NCCCn1ccnc1`, the max response was 1.01% (inactive).

With `C#CCOCCOCCOCCNc1nc(N2CCN(C(=O)[C@H](C(C)C)n3cc(CCO)nn3)CC2)nc(N2CCN(C(=O)[C@H]([C@@H](C)CC)n3cc(CCCN=C(N)N)nn3)CC2)n1`, the max response was -3.39% (inactive).

On to `Cc1ccc(C(C[N+](=O)[O-])c2c(C)cc3ccccn23)cc1` (stereo not given), for which the max response was 3.11% (inactive).

For the compound `CC(=O)N1C[C@@H](CO)[C@@H](N(C)C(=O)c2ccco2)C[C@H]1c1ccccc1`, the max response is -3.57% (inactive).

As for `CC(C)Cn1cc(-c2cncc3nccn23)cn1`, the max response was 1.47% (inactive).

Consider `O=C1C(Cl)=C(Oc2ccccc2)C(=O)c2ccccc21`, for which the max response was -95.6% (active).

With `O=C1NC[C@H](CCCCN2C[C@H](Cc3ccc(O)cc3)N(CC3CCCCC3)C(=O)C2=O)N(CCc2ccccc2)C1=O`, the max response was -0.0714% (inactive).

Turning to `CC1(C(=O)NS(=O)(=O)c2cccc(F)c2)CCN1C(=O)Cc1ccc(Cl)cc1Cl` (stereo not given), the max response is -3.09% (inactive).

Regarding `O=C(NCc1cccs1)c1ccc(Br)o1`, the max response was 4.81% (inactive).

With `CCCCOCCCNC(=O)C[C@@H]1C[C@@]2(C(=O)OCC)CCCC=C2N(CCC2=CCCCC2)C1=O`, the max response was 1.62% (inactive).

As to `CCc1nc2c(OCc3ccc(Cl)cc3Cl)cccn2c1N(C)C(=O)C(C)C`, the max response is 2.81% (inactive).

Turning to `CC(C)Nc1nc(NCCOc2ccccc2Cl)c2sccc2n1`, the max response was -24.4% (inactive).

For the compound `COCCNc1ncnc2c1ncn2[C@H]1CN(Cc2ccc(OC)cc2)C[C@@H](CO)O1`, the max response was 2.79% (inactive).

Consider `COCCCN1C(=O)c2ccc(C(=O)Nc3ccc(OC)cc3OC)cc2C1=O`, for which the max response was 2.76% (inactive).

Regarding `O=C(N/N=C/c1cc(Br)c(O)c([N+](=O)[O-])c1)C(O)(c1ccccc1)c1ccccc1`, the max response was -58.4% (active).

In the case of `Cc1ccc(/C([O-])=C(/C(=S)NCc2ccco2)[n+]2ccccc2)cc1[N+](=O)[O-]`, the max response was -51.3% (active).

On to `O=C(Nc1ccc(Cl)c(C(F)(F)F)c1)C1Cc2c(-c3ccccc3Oc3ccccc3)ccnc2O1` (stereo not given), for which the max response was 6.93% (inactive).

For the compound `CN(C(=O)COC(=O)c1cc(-c2ccco2)nc2ccccc12)C1CCS(=O)(=O)C1` (stereo not given), the max response was -66.2% (active).

Take `O=C(CSc1nnnn1C1CCCC1)N1CCCCC1`: the max response is 1.79% (inactive).

Regarding `CCC(=O)N1Cc2cc(C(=O)NCc3cccc(F)c3)nc(-c3cccc(C4=CCCC4)c3)c2[C@H]1CCO`, the max response was -0.668% (inactive).

With `CCC(c1nc2ccccc2[nH]1)n1c(=O)c(-c2cccs2)nc2ccccc21` (stereo not given), the max response is 1.88% (inactive).

On to `Cc1ccc(C)c(C(O)c2ncc(-c3cccc4ccccc34)[nH]2)c1` (stereo not given), for which the max response is -1.21% (inactive).

On to `NC(=O)CSc1nnc(NC(=O)c2ccc3ccccc3c2)s1`, for which the max response was -9.56% (inactive).

Consider `CCOC(=O)COc1nc(C)cc(C(F)(F)F)c1C#N`, for which the max response was 3.55% (inactive).

For `CCOC(=O)C1Nc2ccc(C(F)(F)F)cc2C2C=CCC12` (stereo not given), the max response is -55.4% (active).

For `O=C(NNC(=O)c1cc2c(s1)CCCC2)c1ccccc1`, the max response is 0.43% (inactive).

Turning to `Cc1ccc(Cn2c(C)nc3c(c2=O)c2nc4ccccc4nc2n3Cc2ccco2)cc1`, the max response is -62.3% (active).

For `Cc1ccc(/C=N/NC(=S)NC2CCCCC2)o1`, the max response is -0.109% (inactive).

In the case of `O=C(/C=C/c1ccc2c(c1)OCCO2)c1ccc(O)cc1`, the max response is -20.1% (inactive).

Consider `CC1Cc2[nH][nH]c(=O)c2C(C2CCCC2)O1` (stereo not given), for which the max response is 0.644% (inactive).

In the case of `FC(F)(F)c1cccc(-c2nc3ccccc3n2C(c2ccccc2)c2nc3ccccc3[nH]2)c1` (stereo not given), the max response was -4.13% (inactive).

As to `COc1ccc(C(=O)N2CCCCC2c2cc(C(=O)Nc3ccc(F)c(Cl)c3)no2)cc1` (stereo not given), the max response was -6.25% (inactive).

Turning to `Cc1ccc([C@H]2C[C@H](O)[C@@H](n3cc(COC(=O)c4ccccc4)nn3)CN2CC2CCCCC2)cc1`, the max response was 19.2% (inactive).

On to `COc1cc(/C=N/NC(=O)c2cc(C)n(-c3ccc(F)cc3)c2C)cc(OC)c1O`, for which the max response was -10.7% (inactive).

With `O=c1[nH]c(N2CCOCC2)nc2ccccc12`, the max response is -4.73% (inactive).

Consider `Cc1cccc(-c2cnc(C(O)c3ccc4ccccc4c3)[nH]2)c1` (stereo not given), for which the max response was -4.33% (inactive).

For `COc1ccc(Br)cc1/C=N/Nc1ccc(S(=O)(=O)Nc2ccccc2C(=O)O)cc1[N+](=O)[O-]`, the max response is -15.6% (inactive).

Regarding `N#C/C(=C(/O)COc1cccc2ccccc12)c1nc2ccccc2[nH]1`, the max response was -15.3% (inactive).

For `CCNC(=O)C1(C)CCCN(Cc2noc(-c3ccccc3OC)n2)C1` (stereo not given), the max response is -0.357% (inactive).

In the case of `O=CNc1cc(-c2ccc(C(=O)N3CCOCC3)cc2)cn2c(-c3ccc(F)cc3)cnc12`, the max response is -15.7% (inactive).

Take `OC(c1ccc(F)cc1)c1ncc(-c2cccc(C(F)(F)F)c2)[nH]1` (stereo not given): the max response was 16.6% (inactive).

`CCOC(=O)[C@]12CCCC=C1N(CCC1=CCCCC1)C(=O)[C@H](CC(=O)NCCCOC)C2`: the max response is -1.91% (inactive).

`CCC(c1nnnn1-c1ccc2c(c1)OCCO2)N1CCN(c2ccc(C(F)(F)F)cn2)CC1` (stereo not given): the max response is -0.412% (inactive).

As for `CCCCN(C=O)c1c(CC)nc2c(OCCC3CCCCC3)cccn12`, the max response was -11.5% (inactive).

With `Cc1ccc(NS(=O)(=O)c2ccc(N/N=C/c3ccccc3OCC(=O)O)c([N+](=O)[O-])c2)c(C)c1`, the max response was 0.282% (inactive).

Take `NS(=O)(=O)c1ccc(-c2ccc(/C=C3\SC(=O)NC3=O)o2)cc1`: the max response is -52.9% (active).

With `COc1cccc(CNC(=O)CN2C(=O)NC(Cc3ccccc3)(c3ccccc3)C2=O)c1` (stereo not given), the max response is -83.2% (active).

With `O=C(/C=C/[C@H]1O[C@@H](n2ccc(=O)[nH]c2=O)[C@H](O)[C@@H]1O)NCc1ccccn1`, the max response was 2% (inactive).

Take `N#Cc1c2c(c(-c3ccccc3)[nH]c1=O)CCCC2`: the max response was -4.1% (inactive).

For the compound `CC(C)C[C@H]1CNC(=S)N1C[C@H]1CCCN1C[C@H](Cc1ccc(O)cc1)N1C[C@H](Cc2ccc(O)cc2)N(CC2CCCCC2)C1=S`, the max response is -6.15% (inactive).

As to `O=c1[nH]c(=O)n(Cc2ccco2)c2c1C(C(F)(F)F)(C(F)(F)F)N=C(c1ccco1)N2`, the max response is -76.9% (active).

With `CCn1c(COc2c(C)cccc2C)nnc1SCc1nc2ccccc2c(=O)[nH]1`, the max response is -1.01% (inactive).

Regarding `COc1ccc(N(C(=O)c2cccnc2)S(=O)(=O)c2ccc3c(c2)n(C)c(=O)n3C)cc1`, the max response is -3.4% (inactive).

On to `Cc1ccc(-c2c[n+](=O)c3c(n2[O-])CCC3)cc1`, for which the max response is 3.26% (inactive).
